{"source": "PubChem BioAssay AID485364", "about": "(National Center for Advancing Translational Sciences (NCATS), 2010)", "note": "Among all 360,000 compounds or so, about 11,000 (3.1%) were called active. Entries that show only a call come without a potency. Not shown: some 4% with an inconclusive outcome. The sample holds actives, similar compounds and a random draw of the others, so the mix is not that of the screen. Calls follow the shape of the dose curve; as a rule, active = well fitted inhibition curve with a large enough effect; inconclusive = small, poorly fitted or top-dose-only effect; inactive = no such curve, though single readings can be large or run the other way. Potency is read from the fitted curve at half-maximal effect.", "data": [{"molecular_target": "Schistosoma mansoni thioredoxin glutathione reductase (TGR) (UniProt Q962Y6)", "test": "qHTS Assay for the Inhibitors of Schistosoma Mansoni Peroxiredoxins; also: nearly all actives have a fitted effect of over 60% in size", "details": "purified TGR, DTNB reduction, TNB absorbance 405 nm; series mostly up to 114 µM", "procedure,_shortened": "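Kinetic colorimetric format: TGR-catalysed, NADPH-driven DTNB reduction monitored via TNB absorbance. Enzyme dispensed at 20 nM; compound exposure 15 min at room temperature before reaction start.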", "values": [{"smiles": "Cc1cccn2c(=O)c3cc(C(=O)NC(C)c4ccccc4)c(=N)n(CCCO)c3nc12", "note": "(stereo unspecified)", "Potency": "inactive"}, {"smiles": "CCCSc1nc2sc3c(c2c(=O)n1-c1cccc(Br)c1)CC(C)(C)OC3", "Potency": "inactive"}, {"smiles": "Cc1oc(-c2ccccc2F)nc1CS(=O)(=O)CC(=O)NCCCN(C)C1CCCCC1", "Potency": "inactive"}, {"smiles": "Cc1ccc(NC(=O)NC(C)c2c(-n3cccc3)sc(C)c2C)c(C)c1", "note": "(stereo unspecified)", "Potency": "inactive"}, {"smiles": "COc1ccc(-n2nnnc2SCC(=O)NCc2cccs2)cc1", "Potency": "inactive"}, {"smiles": "CC(C)(C)c1ccc(/C=C2\\Oc3c(ccc(O)c3CN3CCN(CCO)CC3)C2=O)cc1", "Potency": "50.1 µM (active)"}, {"smiles": "COc1ccc(OC)c(C(C)NC(=S)Nc2ccc(S(=O)(=O)Nc3ncccn3)cc2)c1", "note": "(stereo unspecified)", "Potency": "inactive"}, {"smiles": "CCOc1ccccc1C(=O)Nc1ccc2c(c1)N(C)C(=O)c1ccccc1S2", "Potency": "inactive"}, {"smiles": "CC1=C(c2ccc(F)cc2)S(=O)(=O)N=C1N1CCC(C(=O)NCCc2ccccc2C)CC1", "Potency": "inactive"}, {"smiles": "CCCCN(C(=O)c1ccc(C)o1)c1c(N)n(CCCC)c(=O)[nH]c1=O", "Potency": "inactive"}, {"smiles": "COc1ccc(C(=O)Nc2ccc(F)cc2F)cc1", "Potency": "inactive"}, {"smiles": "O=C(Nc1ccccc1Cl)N1CCC(CN2CCCCC2)CC1", "Potency": "inactive"}, {"smiles": "O=C(/C=C/c1ccccc1Cl)Nc1ccc(S(=O)(=O)Nc2ncccn2)cc1", "Potency": "inactive"}, {"smiles": "CCc1ccccc1NC(=O)CSc1nnc(-c2ccccc2)c(-c2ccccc2)n1", "Potency": "inactive"}, {"smiles": "Cc1ccccc1-c1nc(CS(=O)(=O)CC(=O)Nc2cc(Cl)cc(Cl)c2)c(C)o1", "Potency": "inactive"}, {"smiles": "CC1=C(C)C(=O)OC(C(C)C2CCC3C4CC=C5CC(OC6OC(COC7OC(CO)C(O)C(O)C7O)C(O)C(O)C6O)CC(O)C5(C)C4CCC23C)C1", "note": "(stereo unspecified)", "Potency": "inactive"}, {"smiles": "Cc1cccc(CS(=O)(=O)c2ncc(Cl)c(C(=O)Nc3ccc(F)cc3)n2)c1", "Potency": "7.08 µM (active)"}, {"smiles": "COc1ccccc1OCC(=O)Nc1ccccc1C(=O)NC1CC1", "Potency": "inactive"}, {"smiles": "COC/C=C/C1=CC2=CC(=O)C(C)(OC(=O)CCC(=O)OC)C(=O)C2=CO1", "note": "(stereo unspecified)", "Potency": "3.98 µM (active)"}, {"smiles": "N#Cc1ccccc1S(=O)(=O)N1CCN(C(=O)c2cc(-c3ccccc3)nn2-c2ccccc2)CC1", "Potency": "inactive"}, {"smiles": "Cc1ccccc1Nc1nn2c(=O)c3ccc(C(=O)NCCc4ccc(Cl)cc4)cc3nc2s1", "Potency": "inactive"}, {"smiles": "Cc1nccc(-c2ccc(-n3c(C)ccc3C)cc2)n1", "Potency": "39.8 µM (active)"}, {"smiles": "O=C(O)CSc1ccc(S(=O)(=O)N2CCCC2)cn1", "Potency": "50.1 µM (active)"}, {"smiles": "COc1ccc(CS(=O)/C(Cl)=C(/Cl)C(=O)Nc2ccc(OC)nc2)cc1", "note": "(stereo unspecified)", "Potency": "0.447 µM (active)"}, {"smiles": "O=C(CSc1nnc2scc(-c3ccc(F)cc3)n12)NCc1ccco1", "Potency": "inactive"}, {"smiles": "C=CC1C(OC2OC(CO)C(O)C(O)C2O)OC=C(C(=O)OC)C1CC1CC(=O)CC(CC(=O)CCc2ccc(O)cc2)O1", "note": "(stereo unspecified)", "Potency": "inactive"}, {"smiles": "CCC1=C/C(=C\\c2ccc3c(c2)OCO3)C(=O)S1", "Potency": "28.2 µM (active)"}, {"smiles": "CCCCNC(=O)C1CCCN(c2nnc(C)c3c(C)n(-c4ccc(Cl)cc4)nc23)C1", "note": "(stereo unspecified)", "Potency": "inactive"}, {"smiles": "Cc1cccc(NC(=O)N2CCC(CN3CCc4ccccc4C3)CC2)c1C", "Potency": "inactive"}, {"smiles": "CCN(CC)c1ccc2oc(=O)c(C)nc2c1", "Potency": "35.5 µM (active)"}, {"smiles": "COC(=O)c1ccc(COC(=O)c2cnccn2)cc1", "Potency": "inactive"}, {"smiles": "CC(/C=C/C1(O)C(C)CC(=O)CC1(C)C)OC1OC(CO)C(O)C(O)C1O", "note": "(stereo unspecified)", "Potency": "25.1 µM (active)"}, {"smiles": "Cc1cc(C)cc(NC(=O)CSc2nc(=O)n(CCN3CCOCC3)c3c2CCC3)c1", "Potency": "inactive"}, {"smiles": "CCOC(=O)C(Cc1ccccc1)NC(=O)CCc1c(C)nc2c(c(C)nn2-c2ccc(C)c(C)c2)c1C", "note": "(stereo unspecified)", "Potency": "inactive"}, {"smiles": "Cc1ccc(CNS(=O)(=O)c2ccc(-c3cc(C(F)(F)F)on3)s2)cc1", "Potency": "inactive"}, {"smiles": "CC1CCCN(S(=O)(=O)c2ccc(-c3ccc(=O)[nH]n3)o2)C1", "note": "(stereo unspecified)", "Potency": "28.2 µM (active)"}, {"smiles": "CC(C)(C)OC(=O)N1CCC(c2c(C(=O)N3CCc4ccccc4C3)cnn2-c2ccc(F)cc2)CC1", "Potency": "inactive"}, {"smiles": "CC(=O)CCS(=O)(=O)c1ccc(C)c(C)c1", "Potency": "50.1 µM (active)"}, {"smiles": "CCn1cc2nc(SCc3ccccc3Cl)n(CCc3ccccc3)c(=O)c2n1", "Potency": "inactive"}, {"smiles": "Cc1ccc(OCC(=O)Nc2ccccc2C(=O)NC2CC2)cc1", "Potency": "inactive"}, {"smiles": "COc1ccccc1-c1cc(C(F)(F)F)nc(S(=O)(=O)CCCC(=O)Nc2cc(C)ccc2O)n1", "Potency": "inactive"}, {"smiles": "COc1ccc(CCNc2ncnc3c2cnn3-c2ccc(C)cc2)cc1", "Potency": "inactive"}, {"smiles": "CCCCN(C(=O)/C=C/c1ccco1)c1c(N)n(CC(C)C)c(=O)[nH]c1=O", "Potency": "44.7 µM (active)"}, {"smiles": "O=C1CCCCC1C(=O)c1ccccc1", "note": "(stereo unspecified)", "Potency": "inactive"}, {"smiles": "C=Cn1c(C(=O)O)ccc1-c1ccc(OC)cc1", "Potency": "inactive"}, {"smiles": "Cc1ccc(-c2nc(CS(=O)(=O)CC(=O)NCc3ccccc3Cl)c(C)o2)cc1", "Potency": "inactive"}, {"smiles": "CCOc1ccc(C2C3=C(CCCC3=O)N(CC(=O)O)C3=C2C(=O)CCC3)cc1", "Potency": "44.7 µM (active)"}, {"smiles": "COC(=O)COc1ccc2c(c1C)O/C(=C\\c1ccco1)C2=O", "Potency": "10 µM (active)"}, {"smiles": "Cc1oc2ncnc(N3CCOCC3)c2c1C(=O)NCCc1ccccc1", "Potency": "inactive"}, {"smiles": "CCCCn1c(N)c(N(CC)C(=O)c2ccccc2C(F)(F)F)c(=O)[nH]c1=O", "Potency": "inactive"}, {"smiles": "Cc1ccc(C(=O)Cc2nnc(C)s2)cc1", "Potency": "10 µM (active)"}, {"smiles": "COC(=O)c1nc(NC(=O)c2ccc(F)cc2)n[nH]1", "Potency": "28.2 µM (active)"}, {"smiles": "COc1ccc(NC(=O)Cn2c(-c3ccc(OC)cc3)cn(-c3ccc(C)cc3)c2=O)cc1", "Potency": "inactive"}, {"smiles": "COc1ccc(C(C)=O)cc1CSc1nc2nc(C)cc(C)n2n1", "Potency": "39.8 µM (active)"}, {"smiles": "CCc1ccc(NC(=O)c2cc(S(=O)(=O)NC3CCCCCC3)ccc2F)cc1", "Potency": "inactive"}, {"smiles": "CSc1oc(-c2cccs2)nc1S(=O)(=O)c1ccc(Br)cc1", "Potency": "inactive"}, {"smiles": "COc1ccc(NC(=S)Nc2ccccc2Cl)cn1", "Potency": "20 µM (active)"}, {"smiles": "O=C(NCc1ccccc1)c1cccc(NC(=O)N2CCSc3ncccc32)c1", "Potency": "inactive"}, {"smiles": "CCOC(=O)NNC(=O)c1ccc(Cl)cc1", "Potency": "inactive"}, {"smiles": "COc1cc2nc(SCc3ccc(F)cc3)n3nc(CCn4c(C)nc5ccccc54)nc3c2cc1OC", "Potency": "inactive"}, {"smiles": "CC(=O)N1CCCc2ccc(NS(=O)(=O)c3ccc(F)cc3F)cc21", "Potency": "inactive"}, {"smiles": "CC(C)CNc1ncnc2c1nnn2C", "Potency": "inactive"}, {"smiles": "CCN(CC)C(CNC(=O)CSc1nnnn1-c1cccc(F)c1)c1ccco1", "note": "(stereo unspecified)", "Potency": "inactive"}, {"smiles": "CCOc1cnc(-c2c(-c3ccccc3Cl)noc2C)o1", "Potency": "inactive"}, {"smiles": "O=C1Oc2ccccc2C(=O)/C1=C/c1ccccc1O", "Potency": "2 µM (active)"}, {"smiles": "O=C(NC(=S)Nc1cccc2c(O)cccc12)c1cccc(Br)c1", "Potency": "inactive"}, {"smiles": "O=C(CNS(=O)(=O)c1cccs1)N1CCN(c2ccccc2Cl)CC1", "Potency": "inactive"}, {"smiles": "COc1cccc(C(=O)Nc2ccc(-c3cc(C(F)(F)F)nn3-c3ccccc3)cc2)c1", "Potency": "inactive"}, {"smiles": "CC1CC(C)CN(CC(=O)Nc2ccc(S(N)(=O)=O)cc2)C1", "note": "(stereo unspecified)", "Potency": "inactive"}, {"smiles": "O=C(O)c1ccccc1NC(=O)c1ccccc1-c1ccccc1C(=O)O", "Potency": "inactive"}, {"smiles": "CCCCN1C(=O)c2[nH]nc(-c3ccccc3O)c2C1c1cccc(OCc2ccccc2)c1", "note": "(stereo unspecified)", "Potency": "inactive"}, {"smiles": "CC(C)(C)NC(=O)CSc1nc(-c2ccc(F)cc2)cc(C(F)(F)F)n1", "Potency": "inactive"}, {"smiles": "COC(=O)c1ccc(/C=C2/C(=O)Oc3ccccc32)cc1", "Potency": "inactive"}, {"smiles": "O=C(NCCCO)c1nn(-c2ccc(Cl)cc2)nc1CO", "Potency": "inactive"}, {"smiles": "CCc1ccc(CNC(=O)c2cc3c(=O)n(CC)c4ccccc4c3s2)cc1", "Potency": "inactive"}, {"smiles": "COc1ccccc1N1CCN(CC(=O)NC(=O)NCc2ccco2)CC1", "Potency": "inactive"}, {"smiles": "CCOc1ccccc1NC(=O)CCc1nnc2ccc(NCc3ccco3)nn12", "Potency": "inactive"}, {"smiles": "O=C(C1=C[C@H](c2ccc(C(F)(F)F)cc2)C[C@H](OCc2ccc(CO)cc2)O1)N1CCN(Cc2ccccc2)CC1", "Potency": "28.2 µM (active)"}, {"smiles": "Cc1cc(OCC(=O)Nc2ncn[nH]2)c(C)c(C)c1Br", "Potency": "inactive"}, {"smiles": "CCCCC1=CC2=CC(=O)C(C)(OC(=O)CC)C(=O)C2=CN1CCCOC(C)C", "note": "(stereo unspecified)", "Potency": "inactive"}, {"smiles": "Cc1ccc(-c2cn3c(n2)sc2cc(C(=O)NCc4cccs4)ccc23)c(C)c1", "Potency": "inactive"}, {"smiles": "CCNC(=O)Cn1nc(C)n2c(cc3c(OC)cccc32)c1=O", "Potency": "inactive"}, {"smiles": "COc1ccc(Cl)cc1NC(=O)Cn1nc(-c2ccc(C)cc2)n(C)c1=S", "Potency": "inactive"}, {"smiles": "Cc1ccc(Cc2c(C)nc3nc(SCC(=O)NCCN4CCOCC4)nn3c2C)cc1", "Potency": "inactive"}, {"smiles": "CC(=O)c1ccc(NC(=O)COc2ccccc2-c2nc(-c3ccccc3)no2)cc1", "Potency": "inactive"}, {"smiles": "CS(=O)(=O)n1nc(-c2ccccc2)nc1NCc1ccco1", "Potency": "44.7 µM (active)"}, {"smiles": "CC(C)C(NC(=O)c1ccc(Cl)cc1)C(=O)O", "note": "(stereo unspecified)", "Potency": "inactive"}, {"smiles": "CCOc1ccc(-c2nonc2NC(=O)c2oc3ccc(CC)cc3c2C)cc1", "Potency": "inactive"}, {"smiles": "COc1ccc(-c2noc(CCC(=O)N(C)c3ccccc3C)n2)cc1", "Potency": "inactive"}, {"smiles": "CCOC(=O)c1ccc(COC(=O)CCc2nc(-c3ccccc3)c(-c3ccccc3)o2)cc1", "Potency": "inactive"}, {"smiles": "COc1cc(OC)cc(-c2nc3nc(C)c(CCC(=O)Nc4ccc(C)cc4)c(C)n3n2)c1", "Potency": "inactive"}, {"smiles": "Cc1ccc(CN2CCC(CNC(=O)c3cnn(-c4ccccc4Cl)c3C3CCN(C(=O)OC(C)(C)C)CC3)CC2)cc1", "Potency": "inactive"}, {"smiles": "Cc1ccc(-n2c(SCC(=O)c3ccccc3)nc3c([nH]c4ccccc43)c2=O)cc1", "Potency": "inactive"}, {"smiles": "O=C(CSc1oc(-c2ccccc2)nc1S(=O)(=O)c1ccc(Br)cc1)NC1CCCCC1", "Potency": "inactive"}, {"smiles": "Cc1ccc(Cl)cc1N(C)C(=O)C1CCCN(c2ncnc3onc(-c4ccc(F)cc4)c23)C1", "note": "(stereo unspecified)", "Potency": "inactive"}, {"smiles": "COc1cc(OC)cc(-c2nc3nc(C)c(CCC(=O)Nc4ccccc4)c(C)n3n2)c1", "Potency": "inactive"}]}]}
